Assay results as given in PubChem BioAssay AID2551 (National Center for Advancing Translational Sciences (NCATS), 2010).
The whole screen tested about 310,000 compounds, of which about 17,000 (5.5%) were called active. Not shown: some 11% with an inconclusive outcome. The call rests on the fitted dose curve; in most records, active means well fitted inhibition curve with a large enough effect; inconclusive means small, poorly fitted or top-dose-only effect, or effect the other way; inactive means no such curve, though single readings can be large or run the other way. This excerpt belongs to a sample that is enriched for actives.

molecular target: Nuclear receptor ROR-gamma (Mus musculus) (UniProt P51450); assay: qHTS for inhibitors of ROR gamma transcriptional activity; conditions: Drosophila S2 Gal4-RORgamma UAS-luciferase reporter, 20 h; series mostly up to 53.6 µM; further: nearly all actives have a fitted effect of over 60% in size
Outline: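 Luminescence from a UAS-regulated Photinus luciferase reporter in stably transfected Drosophila Schneider cells is measured; decreased signal marks ROR gamma inhibition. Fusion expression is induced by 700 uM copper sulfate for 20 hr.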
On the % scale 0 is the no-effect control and ±100 the full control effect; potency means the concentration at half of the fitted maximal effect.

Nuclear receptor ROR-gamma (Mus musculus), sequence (P51450 whole entry, looked up, the tested form may be a part): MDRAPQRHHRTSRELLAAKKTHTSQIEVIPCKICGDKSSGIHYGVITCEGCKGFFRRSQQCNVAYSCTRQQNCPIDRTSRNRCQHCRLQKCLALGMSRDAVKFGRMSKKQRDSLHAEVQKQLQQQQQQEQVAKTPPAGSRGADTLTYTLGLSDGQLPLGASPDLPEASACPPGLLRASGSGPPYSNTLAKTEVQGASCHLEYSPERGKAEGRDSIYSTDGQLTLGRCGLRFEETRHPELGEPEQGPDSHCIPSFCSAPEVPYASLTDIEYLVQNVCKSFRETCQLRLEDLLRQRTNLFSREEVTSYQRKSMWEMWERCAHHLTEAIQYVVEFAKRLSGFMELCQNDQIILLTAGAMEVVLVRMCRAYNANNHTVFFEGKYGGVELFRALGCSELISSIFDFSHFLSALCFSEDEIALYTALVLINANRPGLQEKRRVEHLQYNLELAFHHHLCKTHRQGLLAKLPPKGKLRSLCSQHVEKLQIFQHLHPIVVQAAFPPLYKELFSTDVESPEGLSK

Potency, active:
O=C(Nc1nnc(C2CC2)s1)c1ccccn1 1.12 µM
Cc1cc(C)c2nc(NC(=O)c3ccc4c(c3)OCO4)sc2c1 0.251 µM
CSc1ccccc1NC(=O)CN(C)CC(=O)Nc1ccc(Cl)cc1[N+](=O)[O-] 11.2 µM
Cc1cccc(OCCNC(=S)NC(=O)c2cccnc2)c1 10 µM
O=C(NC(=S)Nc1ccc(Cl)cc1Cl)C1CC1 5.01 µM
Cc1[nH]n(C(N)=S)c(=O)c1N=Nc1ccc(Cl)cc1Cl 0.562 µM
CCN1CCCC1CNC(=O)c1cc2c(=O)n(C)c3ccccc3c2n1C (stereo not drawn) 3.98 µM
S=C(NCc1ccc(Cl)cc1)NC1CCCCC1 3.55 µM
Cc1csc(-c2coc3cc(O[C@@H]4O[C@H](CO)[C@@H](O)[C@@H](O)[C@H]4O)ccc3c2=O)n1 3.16 µM
COc1ccc(Cn2c(=O)cc(C)[nH]c2=S)cc1 11.2 µM
C=CCNC(=S)NNC(=O)COc1c(Cl)cc(Cl)cc1Cl 1.26 µM
Cc1cc(Br)ccc1NC(=S)NC1CCCC1 3.16 µM
O=C(N/N=C/c1ccccn1)C12CC3CC(CC(C3)C1)C2 2.82 µM
COc1cc2[nH]c(=S)n(Cc3ccc(C)o3)c(=O)c2cc1OC 5.01 µM
Cc1cc(C(=O)CCl)c(C)n1CC1COc2ccccc2O1 (stereo not drawn) 10 µM
C/[N+]([O-])=C\c1ccc([N+](=O)[O-])o1 11.2 µM
CCCCn1c(=S)[nH]c2cc(S(=O)(=O)N3CCCCC3)ccc21 11.2 µM
CCCCC1S/C(=N/N=C/c2cccs2)NC1=O (stereo not drawn) 0.112 µM
O=[N+]([O-])c1c(NCCO)cc(Sc2nc3ccccc3s2)c2nonc12 2.82 µM

Potency, inactive:
O=C(NC1CCCC1)C(=O)c1c[nH]c2ccccc12
CC1C(=O)N(Cc2ccccc2)c2ccccc2N1C(=O)c1ccccc1 (stereo not drawn)
COc1ccccc1NC(=O)c1ccc2nc(N3C(=O)CCC3=O)sc2c1
Cc1ccnc(NC(=O)CCCOc2ccccc2)c1
COc1ccc2[nH]c3nc(SCC(=O)NC4CC4)nnc3c2c1
COc1ccc(N2CCN(S(=O)(=O)c3ccc4c(c3)N(C(C)=O)CCO4)CC2)cc1
Cc1cc(=O)oc2cc(OCC(=O)Nc3nnc(C4CC4)s3)ccc12
C/C(=N\NC(=O)c1cc(-c2ccc(O)cc2)nc2ccccc12)c1cccnc1
Cc1ccc(C)c(C(C)NC(=O)C2CCCO2)c1 (stereo not drawn)
O=C(NNC(=S)NCCCN1CCOCC1)c1ccncc1
Cn1c(Cc2cccs2)nnc1SCC(=O)Nc1ccccc1
Cn1c(Nc2ccccc2)cc(=O)n(C)c1=O
CC(C)Oc1ccc(C(CC(=O)N2CCOCC2)C(C)C)cc1 (stereo not drawn)
CCC(C(=O)NCc1cccnc1)n1nc(C)c2sc3ccccc3c2c1=O (stereo not drawn)
CCC(=O)N1c2ccc(S(=O)(=O)NCc3ccco3)cc2CC1C (stereo not drawn)
CC1Sc2ccc(S(=O)(=O)CCC(=O)NCc3ccccc3Cl)cc2NC1=O (stereo not drawn)
CCC(=O)N1CCN(c2ccccc2NC(=O)COc2cccc(C)c2C)CC1
O=C(NCCCN1CCCCC1)C1CC(=O)N(CCc2ccccc2)C1 (stereo not drawn)
CC(C)(c1ccccc1)c1ccc(OCCN2CCCC2)cc1
CC1CN(C(=O)CCC(=O)NC2CCN(Cc3ccccc3)CC2)c2ccccc2O1 (stereo not drawn)
Cc1cc(C)nc(NS(=O)(=O)c2ccc(N3C(=O)C4CCCCC4C3=O)cc2)n1 (stereo not drawn)
Cc1ccc(OCCCC(=O)Nc2ccc(N3CCOCC3)cc2)cc1
O=C1NC(c2cccc(Cl)c2)Nc2ccccc21 (stereo not drawn)
C=CCNC(=S)N1CCc2[nH]c3ccccc3c2C1
Nc1ccc(-c2sc(N)nc2-c2ccccc2)cc1
Cc1c(S(=O)(=O)N2CC(C)CC(C)C2)c(=O)n(C)c(=O)n1C (stereo not drawn)
CCc1cc(C(N)=O)c(NC(=O)c2ccc(OC)cc2)s1
Cc1ccccc1C(=O)Nc1ccc(N2CCCCCC2)cc1
COc1ccc(C(=O)NC(C)CCc2ccccc2)c(OC)c1 (stereo not drawn)
CC(=O)NC(C)c1nc2ccccc2n1Cc1ccccc1F (stereo not drawn)
O=C(CCc1ccccc1)NNC(=O)c1ccc(Br)cc1
COc1ccc(N(CC(=O)Nc2cc(OC)ccc2OC)S(=O)(=O)c2c(C)noc2C)cc1
CC(C)(C)c1ccc(C(=O)N2CCN(CCNC(=O)C(=O)Nc3ccc(F)cc3)CC2)cc1
COC(=O)c1ccc(NC(=S)NN2CCOCC2)cc1
C=Cn1cc[n+](CC(=O)c2ccc(OC)c(OC)c2)c1
CCn1c(SCC(=O)NCC2CCCO2)nc2cc(S(=O)(=O)N3CCCCC3)ccc21 (stereo not drawn)
Cn1c(=O)oc2cc(S(=O)(=O)NCCC(=O)NCc3ccccc3Cl)ccc21
CCOC(=O)CSc1nc(N2CCOCC2)c2c(c1C#N)CC(C(C)C)OC2 (stereo not drawn)
Cc1nn(C)cc1C(=O)Nc1ccccc1Br
COc1cc(/C=N\NC(=O)c2nonc2N)c(OC)cc1Br
COC(=O)C1=CN(Cc2ccc(OC)cc2)C=C(C(=O)OC)C1c1ccc(O)c(OC)c1
COCCn1c(C)cc(C(=O)CSc2ncnc3sc4c(c23)CCC4)c1C
COC(=O)c1ccccc1NC(=O)c1cncc(Br)c1
CC(CC(=O)N1CCN(S(=O)(=O)c2ccccc2)CC1)n1cncn1 (stereo not drawn)
COc1ccc(S(=O)(=O)NCC(=O)NC2CC2)cc1OC
CC(C)CCN(C(=O)c1csnn1)C(C(=O)NC1CCCC1)c1ccccc1 (stereo not drawn)
Cc1nnc(SCC(=O)NCc2ccccc2)s1
Cc1ccc(NC(=O)c2oc(=O)c3ccccc3c2-c2ccccc2)c(C)c1
COc1ccc(CNS(=O)(=O)c2cc(-c3cc(C)no3)ccc2C(C)C)cc1
Cc1cc2c(=O)n(CC(=O)NCC(=O)Nc3ccc(C(C)C)cc3)cnc2s1
Cc1ccc(-c2nc(CS(=O)(=O)CC(=O)NCc3ccc4c(c3)OCO4)c(C)o2)cc1
Nc1ccc(C(=O)Nc2ccccc2N)cc1
COc1cccc(NC(=O)C(=O)c2cn(CC(=O)N3CCOCC3)c3ccccc23)c1
Cc1sc2ncn(CC(=O)NCCCC(=O)NCc3ccc(F)cc3)c(=O)c2c1C
Cc1cc(C)n(CCC(=O)N2CCN(S(=O)(=O)c3ccc(C)c(C)c3)CC2)n1
CCC(=O)Nc1ccc(S(=O)(=O)Nc2c(NC)c3ccccc3oc2=O)cc1
COc1ccc(NC(=O)C(C)N2c3cccc4cccc(c34)S2(=O)=O)c(OC)c1 (stereo not drawn)
CC(=O)N(Cc1cc(=O)[nH]c2ccccc12)c1ccc(C)cc1C
COc1ccc(/C=N/Nc2nc3ccccc3o2)cc1OC
COC(=O)c1cc(OCC(=O)NC2CCCc3ccccc32)cc(C(=O)OC)c1 (stereo not drawn)
COc1ccc(COC(=O)c2ccc(Cl)c(S(=O)(=O)N3CCOCC3)c2)cc1F
O=C(CNC(=O)Cc1ccccc1)N=Nc1c(O)[nH]c2ccc(Br)cc12
Cc1ccc(CSCC(N)C(=O)O)cc1 (stereo not drawn)
COc1ccc(CCNC(=O)c2nnc(CS(=O)(=O)c3ccccc3)o2)cc1OC
CC(=O)Nc1ccc(S(=O)(=O)Oc2ccc(Br)cc2C(=S)N2CCOCC2)cc1
COc1c(Cl)cc(C(=O)Nc2ccc(Cl)cn2)cc1Cl
Cc1ccc(S(=O)(=O)CC(=O)Nc2nnc(C)s2)cc1
COc1ccc(S(=O)(=O)N2CCOCC2)cc1C(=O)Nc1nc2ccccc2s1
CCCCC(=O)Nc1nnc(S(=O)(=O)N(C)Cc2ccco2)s1
COc1cccc(C(=O)N/N=C(\C)c2cccc(NC(=O)c3ccc(F)cc3)c2)c1OC
O=C(/C=C/c1ccccc1)c1ccccc1O
N#Cc1cc([N+](=O)[O-])ccc1Oc1cccc(/C=N/NC(=O)c2ccc(Cl)cc2)c1
O=C1CCC(C(=O)N2CCN(c3ccccc3Cl)CC2)CN1CC1CCCCC1 (stereo not drawn)
CCn1cc(CN2CCN(CC(C)(C)C)C(CCO)C2)c2ccccc21 (stereo not drawn)
Cc1ccc(S(=O)(=O)NCc2ccc(C(=O)NC3CCC(C)CC3)cc2)cc1 (stereo not drawn)
CNC(=O)C1CCN(S(=O)(=O)c2c(C)noc2/C=C/c2cccc(C)c2)CC1
CC1CCC2CCCCC2N1C(=O)c1cc([N+](=O)[O-])cc([N+](=O)[O-])c1 (stereo not drawn)
Cn1sc(NC(=O)c2ccccc2)nc1=O
O=C(CN1CCN(c2ccccn2)CC1)Nc1ccc(Br)cc1

Activity change, negative = inhibition, inactive:
Cc1ccc(OC(=O)c2cncc(Br)c2)c(C)c1 -23% [at 1.91 µM]
Cn1cc[n+](C)c1COc1ccc(C=O)cc1 -16.6% [at 1.91 µM]
CCOC(=O)C1=C(C)NC(=S)NC1c1cccs1 (stereo not drawn) -23.4% [at 10 µM]
NC(=O)C(=O)N/N=C/c1ccc([N+](=O)[O-])o1 -19.4% [at 10 µM]
COc1cc(C(=S)N2CCOCC2)cc(OC)c1OC(=O)c1ccc([N+](=O)[O-])cc1[N+](=O)[O-] -8.5% [at 1.91 µM]
